From PubChem BioAssay
CYP2C9 inhib = inhibitors of human CYP2C9; P11712; CYP2C9 Supersomes, luciferin-H conversion, luminescence; inhibition, % at 5 µM; 96,000 compounds, 20% hits; AID 777;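 active means blocking of liver enzyme CYP2C9 beyond about 50% at 5 µM, limit read from the data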
CYP2C19 act = activators of human cytochrome P450 2C19; 96,000 tested, under 10 active; recombinant CYP2C19, luciferin-H EGE luminescence; hits give high values; 0 = fully inhibited enzyme, 1 = untreated enzyme; AID 1025; activation factor at 5 µM;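 active means activation factor of at least 2 at 5 µM in the primary screen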;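 further: 0 = wells with 2.5 mM tranylcypromine and 1 = vehicle-only wells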
CYP2C19 inhib = human CYP2C19 inhibition; CYP2C19 Supersomes, luciferin-H EGE luminescence, 30 min; inhibition, % at 5 µM; 96,000 compounds, 21% hits; AID 778;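 active means CYP2C19 inhibition above a set limit at 5 µM in the primary screen, cut at about 50% in these data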;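 further: plate controls were negative control wells for no effect and 2.5 mM tranylcypromine positive control for full effect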
CYP2C9 act = activators of human CYP2C9; P11712; recombinant CYP2C9, luciferin-H conversion, luminescence; hits give high values; factor 1 = untreated enzyme, 0 = blocked; activation factor at 5 µM; 96,000 compounds, 1.4% hits; AID 1024;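 active means activation factor of 2 or more for CYP2C9 at a 5 µM dose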;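 further: 0 = sulfaphenazole-blocked wells and 1 = vehicle-only wells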
EphB4 ephrin blk = antagonists of human EphB4-ephrin-B2 interaction | P54760 | EphB4 LBD / TNYL-RAW-Alexa532 peptide, fluorescence polarization | inhibition, % at 7 µM | 97,000 compounds, 0.15% hits;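 active means inhibition above the screen-wide mean inhibition plus 3 SD, cut at about 15% in these data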;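 further: 0% = DMSO wells and 100% = excess unlabeled TNYL-RAW peptide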
Numbers without * were called inactive; · = not tested or not shown. In the library only some 27% were active in any assay of this set; here they are far more common.

SMILES	CYP2C9 inhib	CYP2C19 act	CYP2C19 inhib	CYP2C9 act	EphB4 ephrin blk
COc1ccc(-c2noc(CCC(=O)N3CCN(c4cc(C)ccc4C)CC3)n2)cc1	78*	0.4	65*	0.2	2
CCCCCNC(=O)c1ccccc1SC	-29	0.4	59*	1.3	-2
COc1ccc(OC)c(NC(=O)c2cc(-c3ccc(C)cc3O)n[nH]2)c1	-192	0.9	10	2.9*	2
CC(=O)N(CCCN(C)C)CCC(C)CCC=C(C)C (stereo not drawn)	-5	1	-2	1.1	·
O=C(CSc1nnc(-c2ccc(Cl)cc2)n1Cc1ccco1)c1cccs1	55*	0.9	7	0.5	4
CCCCC(=O)NC(N1CCCCC1)C(Cl)(Cl)Cl (stereo not drawn)	18	0.4	59*	0.8	2
COc1ccc(-c2nnc(NC(=O)C(C)C)o2)cc1	-4	1.1	-8	1	1
Cc1noc(NS(=O)(=O)c2ccc(N/C=C/C(=O)c3ccncc3)cc2)c1C	51*	1.1	-8	0.5	2
c1cncc(-c2nc(NCc3ccco3)c3ccccc3n2)c1	62*	0.8	24	0.4	2
CC1(C)CC(NC(=O)C(F)(F)F)CC(C)(C)N1OC(=O)c1ccco1	7	0.9	10	0.9	·
COc1cc(-c2nnc(CSc3nnc4nc(C)cc(C)n34)o2)cc(OC)c1OC	9	0.9	10	0.9	-4
O=C(CCCc1nc(-c2ccccc2)no1)NCc1cccnc1	31	0.8	21	0.7	·
Cc1nnc(SCC(=O)OC2CC(C)CCC2C(C)C)[nH]c1=O (stereo not drawn)	88*	0.7	32	0.1	9
CCCCc1ccc(NS(=O)(=O)N(C)C)cc1	94*	0.4	65*	0.1	·
CCOc1ccc(NC(=O)N(CCCN2CCOCC2)Cc2cccnc2)cc1	54*	0.2	78*	0.5	9
CCOC(=O)CN(C(=O)CSc1nnc(-c2cccc(OC)c2)o1)c1ccc(F)cc1	92*	0.1	85*	0.1	-10
COC(=O)Cc1ccc(NC(=O)c2ccc(Br)o2)cc1	36	0.6	40	0.6	1
C=CCn1c(-c2ccc(OC)cc2)nc2ccccc21	76*	0.3	73*	0.2	4
O=C(CN(Cc1ccccc1)C(=O)CCC(=O)Nc1nccs1)NCc1ccco1	26	0.4	61*	0.7	·
COc1ccc(C)cc1NC(=O)CN1C(=O)c2ccccc2S1(=O)=O	-11	1	1	1.1	·
CC(C)(C)OC(=O)N1CCC(c2cc(=O)n3[nH]c(-c4ccc(Cl)cc4)cc3n2)CC1	-20	1.1	-9	1.2	-7
O=C(Nc1nccs1)c1sc2cc(Cl)ccc2c1Cl	33	0.4	57*	0.7	3
COC(=O)C1C2C=CC(C3CC23)C1C(=O)OCC(=O)c1ccc(OC)cc1 (stereo not drawn)	38	0.2	83*	0.6	3
Cc1nn(C)c(C)c1CN(C)S(=O)(=O)c1ccc2ccccc2c1	·	·	·	·	4
COc1ccc(S(=O)(=O)N2CCN(c3cccc(C)c3C)CC2)cc1	88*	0	97*	0.1	0
SMILES	CYP2C9 inhib	CYP2C19 act	CYP2C19 inhib	CYP2C9 act	EphB4 ephrin blk
COc1cccc(C2=CC(c3ccc(C)cc3)n3ncnc3N2)c1 (stereo not drawn)	28	0.9	7	0.7	3
CC(=O)NCCn1ccc2ccccc21	23	0.8	18	0.8	-3
CCc1[nH]nc2c1C(c1ccc(Br)s1)C(C#N)=C(N)O2 (stereo not drawn)	66*	0.3	67*	0.3	5
O=C(CSc1nc2cc(Cl)ccc2s1)c1ccco1	13	0.1	89*	0.9	·
CC(C)c1nc2sc3c(SCC(=O)NCc4ccco4)ncnc3c2c2c1CCC2	70*	0.4	59*	0.3	·
COc1cccc(C2C(C#N)=C(N)Oc3c2oc(CO)cc3=O)c1OC (stereo not drawn)	-6	1	-4	1.1	0
NS(=O)(=O)c1ccc(S(=O)(=O)NCCc2ccccc2)cc1	12	0.2	85*	0.9	5
COc1ccc(NC(=S)NCC2CCCO2)c(OC)c1 (stereo not drawn)	-7	0.4	56*	1.1	-8
Cc1cccc(NC(=O)CSc2nnc(C)n2Cc2ccccc2)c1	-5	0.4	59*	1	-1
Cn1c(SCC(=O)Nc2ccc3c(c2)OCO3)nnc1-c1cnccn1	-4	0.8	17	1	0
COc1cc2cc3c(N)c(C(=O)Nc4sc(C)c(C)c4C#N)sc3nc2cc1OC	18	1	4	0.8	-7
N#C/C(=C/c1ccc(N2CCCC2)c([N+](=O)[O-])c1)c1nc2ccccc2[nH]1	58*	0.3	73*	0.4	-1
CCC(C)NC(=O)CC(NS(=O)(=O)c1ccc(Cl)cc1)c1ccco1 (stereo not drawn)	20	0.3	75*	0.8	-2
COc1cccc(-c2cc(C(=O)N3CCCc4ccccc43)no2)c1	-83	0.5	46	1.8	-4
C=CCN1CCN(Cc2cnc(Cl)s2)CC1	-7	0.9	10	1.1	1
Cc1ccc(/C(N)=N/OC(=O)/C=C/c2ccccc2)cc1	24	0.9	9	0.8	-3
COc1cc(C2NC(=O)NC(C)=C2C(=O)NCc2ccccc2)c(Cl)cc1O (stereo not drawn)	20	0.9	14	0.8	5
CC(CC(C)C(=O)Nc1ccccc1C(C)(C)C)C(=O)O (stereo not drawn)	·	·	·	·	-2
COC(=O)C1=C(C)N(c2ccc(Cl)c(Cl)c2)C(=O)C1	·	·	·	·	3
COC(=O)c1ccccc1S(=O)(=O)Nc1ccc(OC)nc1	23	0.2	85*	0.8	6
CCOc1ccccc1NC(=O)NC1CC2CCCC(C1)N2Cc1nnnn1CCc1ccccc1 (stereo not drawn)	61*	0.2	78*	0.4	·
CCOCCCNC(=O)c1cc(C)nn1-c1ccccc1	18	0.9	6	0.8	·
CCOC(=O)c1sc(NC(=O)CN(CC(C)C)CC(C)C)c(C(=O)OCC)c1C	62*	0.7	35	0.4	5
CCOC(=O)C(NC(=O)Nc1ncccn1)(Oc1ccccc1)C(F)(F)F (stereo not drawn)	-8	1.2	-15	1.1	0
CCCN1CCN(C(=O)CCCn2c(C)c3cnn(-c4ccccc4)c(=O)c3c2C)CC1	0	0.7	30	1	·
SMILES	CYP2C9 inhib	CYP2C19 act	CYP2C19 inhib	CYP2C9 act	EphB4 ephrin blk
O=C(c1ccc(Cl)cc1Cl)N1CCC(c2nc3c(nnn3Cc3ccco3)c(=O)[nH]2)CC1	59*	1	4	0.4	-7
COc1ccc(C(C)=O)cc1COc1ccc(-n2cnnn2)cc1	93*	0	99*	0.1	1
CCOCC(=O)Nc1nnc(COCC)s1	-3	1.1	-6	1	6
COc1ccccc1OCC(=O)Nc1oc(-c2ccccc2)c(-c2ccccc2)c1C#N	85*	0.7	34	0.1	-9
CCOC(=O)c1nnc(-c2ccc(C)cc2)nc1Sc1ccccc1Cl	10	0.6	44	0.9	6
O=C(CSC1CC(=O)N(CC(c2ccccc2)c2ccccc2)C1=O)Nc1ccc(Cl)cc1 (stereo not drawn)	85*	0.5	53*	0.1	-3
